Screening results (PubChem)
HP1b binding inh = inhibitors of HP1-beta chromodomain binding to methylated histone tails | P83916 | AlphaScreen HP1-beta / biotin-H3K9me3 peptide binding | Potency, µM (doses to about 114 µM), for the others: at the highest dose activity change, negative = inhibition, usual class: inhibitors | 390,000 tested, 0.56% active | AID 540317; also: nearly all actives have a fitted effect of over 70% in size
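Compound inhibition of the preformed complex between 50 nM HP1-beta and 50 nM biotinylated H3K9me3 peptide was read by AlphaScreen. Buffer was PBS pH 7.4 with 0.01% Tween-20. Incubations ran 30 min at room temperature, with 10 ug/mL donor/acceptor beads.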
BAZ2B block = BAZ2B (human) inhibition | 360,000 tested, 4.4% active | Potency, µM (top dose mostly 114 µM), for the others: at the top dose activity change, negative = inhibition, most hits filed as inhibitors | AlphaScreen BAZ2B-H3K14Ac peptide displacement; also: % is scaled to controls: 0 for no effect and ±100 for the full control effect; nearly all actives have a fitted effect of over 60% in size
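BAZ2B (50 nM) with biotin-H3(5-23)K14Ac peptide (50 nM) in PBS pH 7.4, 0.01% Tween-20, preformed 30 min, then compound 30 min at room temperature; top concentration 110uM. AlphaScreen streptavidin donor/nickel chelate acceptor beads (10 ug/mL final), 20 min dark, signal read.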
GLS inhibitor = blocks human kidney-isoform glutaminase activity | O94925 | GLS enzymatic activity, qHTS titration | Potency, µM (top dose mostly 45.5 µM), for inactives: top-dose activity change, negative = inhibition, hits mostly inhibitors | 410,000 tested, 0.21% active | AID 624170; also: % is scaled to controls: 0 for no effect and ±100 for the full control effect
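Enzyme dispensed in phosphate buffer (45 mM, pH 8.2, 0.02% Tween-20), compounds pinned in, then 1 mM L-glutamine solution and the glutamate oxidase–HRP–Amplex Red mix added; fluorescence read immediately and again after 30 min at room temperature.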
JMJD2A Tudor inh = inhibitors of human JMJD2A Tudor domain; Potency, µM (doses to about 114 µM), inactives show at the highest dose activity change, negative = inhibition, usual class: inhibitors; AID 504339; 390,000 tested, 4.4% active; AlphaScreen JMJD2A-Tudor / H3K4me3 peptide binding; O75164; also: % is scaled to controls: 0 for no effect and ±100 for the full control effect; nearly all actives have a fitted effect of over 50% in size
G9a block = inhibitors of human histone lysine methyltransferase G9a; Q96KQ7; G9a H3K9 monomethylation, AlphaScreen, 2 h; Potency, µM (series often up to 102 µM), inactives show at the highest dose activity, negative = inhibition, hits mostly inhibitors; 350,000 tested, 8.8% active; also: % is scaled to controls: 0 for no effect and ±100 for the full control effect; nearly all actives have a fitted effect of over 75% in size
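G9a (20 nM) preincubated 15 min RT with compounds, then 500 nM biotinylated H3K9 peptide and 20 uM SAM added; 2 h RT reaction. Monomethyl-H3K9 product detected by AlphaScreen with anti-H3K9me1 antibody, streptavidin donor and anti-rabbit IgG acceptor beads.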
* marks the source's active call; other numbers are inactive results; ? = inconclusive; . = no result given; ! = not confirmed by another sample; [ ] = dose if it differs, or a comment. This is a sample that favours compounds with a hit; in the whole collection about 10% have one here. Calls follow the shape of the dose curve; as a rule, active = well fitted curve in the direction sought with a large enough effect; inconclusive = small, poorly fitted or top-dose-only effect, or another doubt; inactive = no such curve, though single readings can be large; an effect the other way counts as inactive or inconclusive. Potency is read from the fitted curve at half-maximal effect.

SMILES | HP1b binding inh | BAZ2B block | GLS inhibitor | JMJD2A Tudor inh | G9a block
COc1ccccc1N1CCN(C(=O)CCCn2c(=S)[nH]c3ccccc3c2=O)CC1 | . | . | -5% | . | .
COc1ccc(OC)c(CCNC(=O)Cn2nc(C)c3c(C)n(-c4ccc(C)cc4)nc3c2=O)c1 | 27% | 50µM* | -13% | -26% | .
Cc1ccc(CN(Cc2ccco2)C(=O)c2ccccc2Cl)o1 | 10% | ? | -4% | -35% | -27%[59 µM]
Cc1ccc(C)n1-c1ccc(C#N)cn1 | -19% | -14% | 2% | -23% | -28%
Cc1cc(-c2ccc(C)c(S(=O)(=O)NCCc3ccco3)c2)on1 | 10%[57 µM] | -36% | 2% | -14% | ?
Cc1[nH]n(-c2ccccc2)c(=O)c1C(c1cc(Cl)ccc1O)c1c(C)[nH]n(-c2ccccc2)c1=O | ? | ? | -4% | 45µM* | ?
COc1ccc(CNC(=O)COC(=O)C2=COCCO2)cc1 | 40% | 1% | 7% | -3% | 8%
OC(COc1ccccc1)CN1CCCCC1 (stereo unspecified) | 16% | . | -7% | -1% | .
CCOc1cc(/C=N\Nc2nc(-c3ccc(C)cc3)c(NC(C)=O)s2)ccc1O | ? | -38% | -3% | 28µM* | 32µM*
COc1ccc(-n2nc(C(=O)NCC(=O)N3CCN(c4ccccc4)CC3)c3ccccc3c2=O)cc1OC | 65% | 2% | -2% | -13% | 45µM*
O=C(NCC1CCN(c2ccc(S(=O)(=O)N3CCOCC3)cc2)CC1)c1cccc(Cl)c1 | 11% | 56µM* | 14% | -17% | -18%
CC(=O)c1c(C)oc2c1cc(NS(=O)(=O)c1ccc(Br)cc1)c1ccccc12 | 59% | -13% | -1% | -9% | -1%[59 µM]
O=C(O)c1cccc2c1C(=O)c1ccccc1C2=O | 51% | . | 5% | -7% | ?
CCOc1ccccc1NS(=O)(=O)c1cnc(N)nc1 | 23%[57 µM] | 3% | 6% | -14% | 10%[59 µM]
Cc1ccc(C)c(-n2nnnc2SCC(=O)c2ccc3c(c2)NC(=O)CO3)c1 | 39% | ? | -10% | -15%[57.1 µM] | 50µM*
CC1=C(C(=O)NCc2ccc(Cl)cc2)C2(CCC(C)CC2)OC1=O (stereo unspecified) | 42% | 4% | -9% | -7% | 2%
CC(=NNC(=S)N1CC2CCC(CC2)C1)c1cnccn1 | ? | . | -11% | 11µM* | .
CCOc1cc(C2CC(=O)NC(SCC)=C2C#N)ccc1O (stereo unspecified) | 41% | -4% | 14% | -4% | 50µM*
CCOc1ccccc1NC(=O)CCS(=O)(=O)c1ccc2c(c1)CCN2C(C)=O | -3% | -20% | -1% | ? | 14%
CCc1ccc(C(c2c(C)nn(-c3ccccc3)c2N)c2c(C)nn(-c3ccccc3)c2N)cc1 | -35% | ? | 23% | 56µM* | ?
COc1ccc(OC(=O)OCc2ccccc2)cc1 | . | . | 1% | . | .
O=C(Nc1ccc2oc(-c3ccccc3F)nc2c1)c1ccc([N+](=O)[O-])o1 | 8% | -12% | 10% | -27% | ?
CCn1nc(NC(=O)c2ccncc2)c2cc3cccc(C)c3nc21 | 38% | -27% | -5% | -7% | -22%[59 µM]
CCn1nc(CC(=O)Nc2nnc(CC(=O)N3CCCCC3)s2)c2ccccc2c1=O | 37% | ? | 58% | 3% | ?
N#CC[C@H](Cc1ccccc1)N1CC[C@@H](NC(=O)OCc2ccccc2)CCC1=O | 27% | -33% | 3% | -25% | ?
SMILES | HP1b binding inh | BAZ2B block | GLS inhibitor | JMJD2A Tudor inh | G9a block
COc1ccc(C(CC(=O)O)NC(=O)COc2ccccc2)cc1OC (stereo unspecified) | 13% | 0% | 9% | -7% | 79µM*
COc1cc(CN2CCN(Cc3cccc(OC)c3OC)CC2)cc(OC)c1 | 35µM* | 18µM* | -7% | 4µM* | 45µM*
CC(=C/c1ccccc1)/C=N/n1c(-c2ccncc2)n[nH]c1=S | ? | ? | ? | 10µM* | -119%
CC1=C(C(=O)Nc2ccccc2C)C(c2cccnc2)n2nc(CCCO)nc2N1 (stereo unspecified) | 43% | 7% | 6% | 9% | -1%[59 µM]
CC1CCN(c2ccc(NC(=O)c3ccc([N+](=O)[O-])o3)cc2)CC1 | -1% | -31% | 23% | -26% | 35µM*
C[N+](C)(C)CCN(Cc1ccc(Cl)cc1)c1ccccn1 | 23% | 50µM* | 14% | -35% | 11%[59 µM]
COc1ccc(NS(=O)(=O)c2cc(N)ccc2N2CCCCC2)cc1 | -1% | ? | 17% | ? | -15%[12.7 µM]
Oc1ccccc1N=Nc1nc(-c2ccccc2)c(-c2ccccc2)[nH]1 | 32µM* | 13µM* | 23% | 13µM* | ?
CSc1oc(-c2ccco2)nc1S(=O)(=O)c1ccc(C)cc1 | 13% | -4% | 2% | -12% | 28µM*
Cc1ccc(S(=O)(=O)/N=C(\Sc2ccccc2)c2ccccc2)cc1 | 46% | 17% | 31% | 8% | 0%[12.7 µM]
O=C(NCCCN1CCN(Cc2ccccc2)CC1)C1CCN(c2nnc(-n3cccc3)s2)CC1 | -7% | -14% | -14% | ? | -10%
O=C1c2ccccc2C(Nc2ccc3c(c2)OCO3)N1Cc1ccco1 (stereo unspecified) | ? | 45µM* | 5% | 56µM* | 10µM*
CC(=O)c1c(C)[nH]c(C(=O)N2CCCC(C)C2)c1C (stereo unspecified) | 18% | -13% | 2% | 11% | -2%
O=C(O)C(=O)/C(=C\c1ccccc1)c1ccc2ccccc2n1 | 35% | 1% | -4% | ? | 79µM*
Cc1cc(C)cc(N=Cc2[nH]c3ccc(Br)c(Cl)c3c2O)c1 | ? | ? | 20% | ? | 13µM*
Cc1ccc(Nc2nc(C(=O)NCCCN3CCOCC3)cs2)cc1 | 12% | 9% | 12% | ? | 89µM*
CCOc1ccc(S(=O)(=O)N2CCCC(C(=O)NCc3ccccn3)C2)cc1C (stereo unspecified) | 14% | 9% | -2% | -10% | 4%
COc1ccc(N2CCC(CNC(=S)Nc3cccc(C)c3)C2)cc1 (stereo unspecified) | ? | 13µM* | 29% | 45µM* | ?
C#CCOCCOCCOCCNc1nc(N2CCN(C(=O)[C@H](Cc3cc4ccccc4[nH]3)n3cc([C@@H](N)Cc4ccc(O)cc4)nn3)CC2)nc(N2CCN(C(=O)[C@H](Cc3cc4ccccc4[nH]3)n3cc([C@@H](N)CC(C)C)nn3)CC2)n1 | -24% | ? | 10% | 50µM* | ?
CCc1ccccc1Nc1nn2c(=O)c3ccc(C(=O)NC(C)c4ccccc4)cc3nc2s1 (stereo unspecified) | 25% | -12% | 4% | -7% | 5%[59 µM]
O=C(OCC(=O)c1ccc[nH]1)c1ccc(Cl)nc1 | 8% | ? | -19% | -29% | -9%
COc1ccc(C2SCCN2C(=S)Nc2ccc(F)cc2)cc1 (stereo unspecified) | -14% | 5% | -5% | 3%[57.1 µM] | 40µM*
C=CCn1c(SCn2nnc3ccccc3c2=O)nnc1-c1ccc(Br)cc1 | 25% | -30% | 3% | -19% | ?
Cn1c(=O)c2c(nc(Br)n2Cc2c(F)cccc2Cl)n(C)c1=O | . | -3% | . | . | 27%
COc1cc(CNCc2ccc(SC)cc2)cc(OC)c1 | ? | ? | 2% | 1.4µM* | 22µM*
COc1ccc(C(=O)COC(=O)c2cc(=O)[nH]c3ccccc23)c(OC)c1 | 7% | 7% | 4% | -19% | 7%[0.501 µM]
Cc1ccnc(SCC(=O)N2CCc3ccccc3C2)n1 | -5% | -27% | -3% | -8% | 40µM*
